# An excerpt weighted towards active compounds, which were near 10% of everything screened.
# G9a block = inhibitors of human histone lysine methyltransferase G9a. G9a H3K9 monomethylation, AlphaScreen, 2 h. 350,000 compounds, 8.8% hits. Potency, µM (series often up to 102 µM), without a hit: at the top dose activity, negative = inhibition, actives largely listed as inhibitors. AID 504332; note: % is set by controls: 0 for no effect and ±100 for the full control effect; nearly all actives have a fitted effect of over 75% in size
# Target sequence (Q96KQ7 913-1193 limits assumed): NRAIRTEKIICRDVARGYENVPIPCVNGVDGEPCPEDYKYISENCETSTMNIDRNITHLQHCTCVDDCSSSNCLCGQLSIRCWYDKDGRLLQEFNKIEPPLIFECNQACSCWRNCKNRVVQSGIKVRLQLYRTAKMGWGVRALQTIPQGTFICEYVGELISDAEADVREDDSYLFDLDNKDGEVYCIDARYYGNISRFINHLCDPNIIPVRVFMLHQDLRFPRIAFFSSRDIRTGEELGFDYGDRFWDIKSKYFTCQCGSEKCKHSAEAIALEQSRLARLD
#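 AlphaScreen detection with an anti-monomethyl H3K9 antibody quantified product after a 2 h room-temperature reaction containing 500 nM biotinylated H3K9 peptide, 20 µM SAM and 20 nM enzyme, which had been preincubated 15 min with compound.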
# GLS inhibitor = blocks human kidney-isoform glutaminase activity; GLS enzymatic activity, qHTS titration; Potency, µM (top dose mostly 45.5 µM), inactives show at the top dose activity change, negative = inhibition, actives largely listed as inhibitors; 410,000 compounds, 0.21% hits; AID 624170; note: % is set by controls: 0 for no effect and ±100 for the full control effect
#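 hKGA in 45 mM KH2PO4 pH 8.2, 0.02% Tween-20 with pin-transferred compounds; 1 mM L-glutamine (stock) plus glutamate oxidase/HRP/Amplex Red coupling added. Fluorescence read initially and after 30 min at RT.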
# JMJD2A Tudor = inhibitors of human JMJD2A Tudor domain; O75164; AlphaScreen JMJD2A-Tudor / H3K4me3 peptide binding; Potency, µM (top dose mostly 114 µM), inactives show at the top dose activity change, negative = inhibition, hits mostly inhibitors; 390,000 compounds, 4.4% hits; AID 504339; note: % is set by controls: 0 for no effect and ±100 for the full control effect; nearly all actives have a fitted effect of over 50% in size
# L3MBTL1 block = blocks human L3MBTL1. Q9Y468. AlphaScreen L3MBTL1–H3K9me1 peptide binding. Potency, µM (top dose mostly 57.1 µM), inactives show top-dose activity, negative = inhibition, usual class: inhibitors. 230,000 compounds, 0.66% hits. AID 485360; note: % is set by controls: 0 for no effect and ±100 for the full control effect; nearly all actives have a fitted effect of over 60% in size
#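 Read-out is AlphaScreen signal from streptavidin donor and nickel chelate acceptor beads (10 ug/mL final each) bridging L3MBTL1 (50 nM) and biotinylated K9-monomethylated H3(1-15) peptide (75 nM), after 30 min compound exposure at room temperature.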
# HP1b chromo inh = blocks HP1-beta chromodomain binding to methylated histone tails; P83916; AID 540317; AlphaScreen HP1-beta / biotin-H3K9me3 peptide binding; 390,000 compounds, 0.56% hits; Potency, µM (series often up to 114 µM), inactives show at the top dose activity change, negative = inhibition, most hits filed as inhibitors; note: nearly all actives have a fitted effect of over 70% in size
# Target sequence (P83916 whole entry, looked up): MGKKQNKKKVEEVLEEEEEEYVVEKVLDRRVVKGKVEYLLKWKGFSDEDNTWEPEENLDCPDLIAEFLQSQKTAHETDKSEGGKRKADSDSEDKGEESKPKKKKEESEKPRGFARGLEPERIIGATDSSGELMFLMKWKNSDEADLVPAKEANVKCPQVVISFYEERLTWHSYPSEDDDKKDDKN
#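 Compound inhibition of the preformed complex between 50 nM HP1-beta and 50 nM biotinylated H3K9me3 peptide was read by AlphaScreen. Buffer was PBS pH 7.4 with 0.01% Tween-20. Incubations ran 30 min at room temperature, with 10 ug/mL donor/acceptor beads.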
# BAZ2B block = BAZ2B (human) inhibition; AlphaScreen BAZ2B-H3K14Ac peptide displacement; 360,000 compounds, 4.4% hits; AID 504333; Q9UIF8; Potency, µM (doses to about 114 µM), for inactives: top-dose activity change, negative = inhibition, hits mostly inhibitors; note: % is set by controls: 0 for no effect and ±100 for the full control effect; nearly all actives have a fitted effect of over 60% in size
#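 BAZ2B 50 nM plus b-H3(5-23)K14Ac 50 nM, PBS pH 7.4/0.01% Tween-20, 30 min RT; compound added (max 110 uM), 30 min RT; streptavidin donor/Ni-chelate acceptor beads 10 ug/mL final, 20 min dark; AlphaScreen read.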
# * = called active by the depositor; ? = inconclusive; / = no result shown; [ ] = remark or other dose. Calls come from the whole dose curve; as a rule, active = well fitted curve in the direction sought with a large enough effect; inconclusive = small, poorly fitted or top-dose-only effect, or another doubt; inactive = no such curve, though single readings can be large; an effect the other way counts as inactive or inconclusive. Potency is the fitted concentration of half-maximal effect.
SMILES,G9a block,GLS inhibitor,JMJD2A Tudor,L3MBTL1 block,HP1b chromo inh,BAZ2B block
NS(=O)(=O)c1ccc(NC(=O)CN2CCN(S(=O)(=O)c3ccc(F)cc3)CC2)cc1,17.8%,?,14.1µM*,/,10.8%,-13.4%
COc1cc(C(=O)NC(=S)Nc2ccc(N3CCCC3)cc2)cc(OC)c1OC,31.6µM*,1.8%,-31.5%,-10.2%,10.2%,?
C/C(=N/NC(=O)c1ccc(Br)o1)c1cccc(NC(=O)c2ccc(C)o2)c1,24.1%[59 µM],?,50.1µM*,-7.6%,-10.0%,-36.2%
CCOC(=O)N1CC=C2C(C#N)=C(N)C(C#N)(C#N)[C@H](c3ccsc3)[C@H]2C1,44.7µM*,-2.6%,-3.8%,7.0%,40.7%,-4.5%
COc1ccc(C(=O)Nc2nc3c(s2)CCc2cc(OC)ccc2-3)cc1,6.31µM*,-3.4%,-27.9%,/,-11.6%,-22.0%
COC(=O)CSc1nc2sc3c(c2c(=O)n1-c1ccccc1C)CC(C)(C)OC3,-1.4%[59 µM],-0.9%,-20.4%,/,37.2%,-0.8%
CC[n+]1c(/C=C/N(C)c2ccccc2)n(-c2ccccc2)c2ccc(-c3nc4ccccc4s3)cc21,25.1µM*,27.1%,35.5µM*,-1.7%,-13.3%,-17.9%
CO/N=C(\C(=O)O)c1csc(NN=C(C)C)n1,22.4µM*,10.7%,22.4µM*,-6.3%,?,-19.2%
COc1ccc(-n2cc(C(=O)c3ccccc3O)cn2)cc1,77.2%,0.0%,19.9%,/,49.1%,22.6%
Cc1cc(NC(=O)COc2ccccc2)cc(-c2nc3ccccc3o2)c1O,-34.9%[59 µM],-14.0%,3.0%,/,20.5%,-8.9%
C[n+]1cc(C(O)(c2ccccc2)c2ccccc2)n2ccccc21,/,/,-8.2%,/,/,/
Cc1cccc(N2CCN(C(=O)C3CCCN(S(=O)(=O)c4ccc(Br)s4)C3)CC2)c1C (configuration not stated),?,0.6%,-4.8%,/,34.1%,-17.9%
Cn1cc(S(=O)(=O)N2CCCCC2)cc1C(=O)N1CCN(c2ccc(F)cc2)CC1,3.3%[59 µM],23.7%,-28.8%,/,15.2%[57 µM],-8.7%
CCOC(=O)c1c(C)oc2nc(C)nc(NCc3ccc(F)cc3)c12,-5.4%[59 µM],10.9%,16.2%,/,44.0%,10.8%[57.1 µM]
CCOC(=O)N1CCN(CCC(=O)Nc2ccc(OC)cc2)CC1,12.3%[59 µM],0.5%,-9.6%,/,34.3%,-6.0%
Cc1ccc(OCC(=O)Nc2ccc(N3CCCC3)cc2)cc1C,11.2µM*,-6.6%,31.6µM*,-23.7%,?,28.2µM*
CC(c1ccc(F)cc1)n1cc(C(=O)NCCN(C)C)nn1 (configuration not stated),44.7µM*,0.2%,4.5%,9.1%,54.5%,-35.9%
COc1ccc2ccccc2c1CN1CCN(C(=O)c2ccco2)CC1,-10.9%,-12.4%,-33.3%,/,0.5%,?
O=C(CN1CCOCC1)NN=Cc1ccc([N+](=O)[O-])o1,/,15.3%,/,/,/,/
CCn1cc(C(=O)N(C)c2cc(C)ccc2C)c2cc(OC)c(OC)cc2c1=O,-4.5%[59 µM],1.1%,-14.3%,/,10.9%,-3.4%
CCOC(=O)c1sc(N)c(C(=O)Nc2ccccc2)c1C,10µM*,-13.5%,-19.7%,-7.4%,?,-19.0%
CCOC(=O)N1CCN(/[N+]([O-])=N/Oc2ccc([N+](=O)[O-])cc2[N+](=O)[O-])CC1C (configuration not stated),/,/,-26.9%,/,9.8%,/
COc1ccccc1Cn1c(=S)[nH]c2cc(C(=O)NCC(OC)OC)ccc2c1=O,-12.6%,10µM*,6.5%,/,48.7%,1.8%
CCN(Cc1ccccc1)C(=O)CSc1nncn1C,56.2µM*,1.9%,-22.6%,2.7%,28.0%,?
Cc1ccc2nc(NC(=O)CNS(=O)(=O)c3ccc(Br)s3)sc2c1,?,-0.7%,50.1µM*,3.0%,5.8%,-14.6%
SMILES,G9a block,GLS inhibitor,JMJD2A Tudor,L3MBTL1 block,HP1b chromo inh,BAZ2B block
CN(Cc1cnccn1)C(=O)CC1C(=O)NCCN1Cc1cccc(F)c1 (configuration not stated),/,4.6%,-22.9%,/,16.0%,-6.0%
CC1=C(C#N)C(=O)N(C2CCS(=O)(=O)C2)C(=O)/C1=C\c1ccco1 (configuration not stated),5.01µM*,/,/,/,/,7.08µM*
COc1ccc(NC(=O)CN(c2ccc([N+](=O)[O-])cc2)S(=O)(=O)c2ccccc2)cc1,?,-0.4%,-28.6%,-3.1%,1.9%,3.5%
O=C(O)c1ccc(N2C(=O)CC(N3CCN(c4cccc(C(F)(F)F)c4)CC3)C2=O)cc1 (configuration not stated),39.8µM*,-4.0%,-4.8%,-2.4%,91.2%,7.0%
COc1cccc(N2CCN(C(=O)CCCn3c(=O)[nH]c4ccc(Br)cc4c3=O)CC2)c1,?,21.0%,?,/,-15.5%,-31.6%
O=C(COc1ccccc1)NC(Cc1c[nH]c2ccccc12)C(=O)O (configuration not stated),35.5µM*,8.9%,-19.8%,-3.8%,21.5%,-38.7%
Cc1cccn2c(=O)c(C(=O)NC(C)c3ccccc3)c(O)nc12 (configuration not stated),-27.6%[59 µM],-17.4%,-16.0%,/,22.0%,4.9%
N#Cc1ccc2c(c1)C[C@]1(CCCCN3C(=O)c4ccccc4C3=O)Oc3cc(-c4ccccc4)oc(=O)c3[C@H]2O1,3.4%[2.33 µM],/,/,/,/,-5.4%[22.9 µM]
CC(=O)[C@]1(O)Cc2c(O)c3c(c(O)c2[C@@H](O[C@H]2C[C@H](N)[C@H](O)[C@H](C)O2)C1)C(=O)c1c(O)cccc1C3=O,14.1µM*,-15.4%,/,/,/,/
CN1CCN(C2(CNC(=O)c3ccc([N+](=O)[O-])cc3)CCCCC2)CC1,0.9%[59 µM],7.7%,-8.9%,/,39.6%,13.8%
Cc1ccc(-n2[nH]c(C)c(/C=N/NC(=O)c3ccc(O)cc3O)c2=O)cc1,-13.5%,-4.6%,31.6µM*,/,21.7%,28.2µM*
COc1ccccc1NC(=O)CSc1oc(-c2cccs2)nc1S(=O)(=O)c1ccccc1,?,11.8%,-15.0%,/,20.9%,-12.8%
CCOC(=O)N1CCN(C(=O)c2ccc3c(SCC(=O)O)c4c(nc3c2)CCCC4)CC1,39.8µM*,5.9%,-16.7%,6.9%,36.3%,-3.4%
Cc1c(C)n2c(SCC(=O)N3CCOCC3)nnc2[nH]c1=O,-29.9%[0.501 µM],0.4%,31.6µM*,0.6%,26.8%,-6.4%
Cc1cc(C(=O)OCC(=O)NC2CCCCC2C)c2ccccc2n1 (configuration not stated),/,-2.9%,-3.6%,8.9%,41.2%,/
CSCCC(NC(=O)c1cccc(S(=O)(=O)N2CCN(C(C)=O)CC2)c1)c1nc2ccccc2[nH]1 (configuration not stated),/,-3.2%,-18.8%,/,36.6%,/
CCC(C)NC(=O)c1cn(CC)c2ccc(S(=O)(=O)N3CCc4ccccc4C3)cc2c1=O (configuration not stated),-27.0%[59 µM],-6.5%,-28.0%,/,9.7%,/
CCOC(=O)N1CCc2c(sc3c2c(=O)n(Cc2ccccc2)c(=O)n3Cc2c(F)cccc2Cl)C1,-10.4%[59 µM],0.7%,-4.0%,/,25.1%,?
O=C(c1ccncc1)N1CCN(C(=O)c2cccc3ccccc23)CC1,-6.3%[59 µM],-9.4%,-10.8%,-0.5%,39.1%,-19.3%
c1cc2c(cc1C1CCCCC1)c1c3n2CCCNC3CCC1 (configuration not stated),17.8µM*,11.8%,44.7µM*,-14.2%,?,35.5µM*

# Bioassay records deposited in PubChem BioAssay by National Center for Advancing Translational Sciences (NCATS).
